Active and inactive are the calls of the source. Rule for the calls: active = hit-call score of the fitted dose curve at least 0.9, where 1 is the maximum; inactive = score below 0.9.

A short description of the assay: CCTE_Simmons_MITO_basal_resp_rate: CCTE's HepG2 Seahorse XF Respirometric Screening Assay at Basal Respiratory State, Simmons Lab (AID 2284001). Conditions: actives raise or lower the signal. How it is done: CCTE_Simmons_MITO is cell-based, respirometric assay using HepG2 cells and a Seahorse XF Analyzer to measure oxygen consumption rates over four temporal phases spanning a total of 72 minutes: pre-injection (pre-treatment), basal (following test compound injection), maximal (following FCCP uncoupler injection), and inhibited (following rotenone/antimycin A injection)CCTE_Simmons_MITO_basal_resp_rate is one of 4 assay components calculated from the CCTE_Simmons_MITO assay. It is designed to make measurements of basal respiration using a form of respirometric reporter, as detected with […] signals by Seahorse XF96 technology. Data from the assay component CCTE_Simmons_MITO_basal_resp_rate was analyzed at the endpoint, CCTE_Simmons_MITO_basal_resp_rate_OCR, with bidirectional fitting relative to DMSO as the negative control and baseline of activity. Using a type of respirometric reporter, measures of basal respiration for gain or loss-of-signal activity can be used to understand cellular oxygen consumption as it relates to cellular respiration. To generalize the intended target to other relatable targets, this assay endpoint is annotated to the mitochondria intended target family, where the subfamily is respiration.
Test chemicals were administered as a titrated series of 7 concentrations from 125 nM up to 100 uM [final] prior to kinetic endpoint detection at 6 minute intervals [3 min mix followed by 3 minutes measure] for 72 minutes. Three biological replicates of technical singles were run for every chemical concentration tested. Dimethylsulfoxide [DMSO] was used as the vehicle control. The electron transport chain inhibitor fenpyroximate was used as the positive control for decreased basal respiration and was administered as a titrated series of 6 concentrations from 250 nM up to 2.75 uM [final] with technical triplicates for the top concentration only. The uncoupler 2,4-dintirophenol was used as the positive control for increased basal respiration and was administered as a titrated series of 6 concentrations from 938 nM up to 40 uM [final] with technical triplicates for the top concentration only. A Seahorse XF Analzyer is required to measure the response.
`CCOc1ccc2[nH]cc(C(=O)NCc3ccccc3)c(=O)c2n1`: the result was inactive.

Broadly, the AC50 is the midpoint of the concentration-response curve, whichever way the signal moves. Consider `NC(=O)NN=Cc1ccc([N+](=O)[O-])o1`, for which the AC50 was 50 µM (active).

Take `CCN(CC)C(=S)SSC(=S)N(CC)CC`: the compound was classed as inactive.

Regarding `CCc1ccc(O)c(C(C)(C)C)c1`, the call was inactive.

In the case of `CCCCCCCC1CCC(=O)O1` (stereo unspecified), the AC50 was 46.4 µM (active).

As for `O=C(NO)C1(NS(=O)(=O)c2ccc(Oc3ccc(F)cc3)cc2)CCOCC1`, the AC50 is 39.2 µM (active).

Consider `Cc1nccn1-c1ccc(Sc2cccc(C3(C(N)=O)CCOCC3)c2)cc1`, for which the AC50 was 9.2 µM (active).

Regarding `O=C1CN(N=Cc2ccc([N+](=O)[O-])o2)C(=O)N1`, the compound was classed as inactive.

For `CC(C)c1nnc2ccc(-c3ocnc3-c3cc(F)ccc3F)cn12`, the AC50 was 25.6 µM (active).

Consider `C=CCc1cc(S(=O)(=O)c2ccc(O)c(CC=C)c2)ccc1O`, for which the AC50 is 12.3 µM (active).

For the compound `O=C(O)c1cccc(C[C@@H]2COc3ccc(OCc4nc5cc(F)ccc5s4)cc3[C@@H]2O)c1`, the call was inactive.
